# Paper PMC3218832
# Experiments:
# Assay in all cases: protein binding microarray; high values mean tight binding
# Settings in all cases: dsDNA, one strand shown
# RELARELA (p65 homodimer) = RELARELA (p65 homodimer) (Homo sapiens, UniProt Q04206 1-307)
# p50p50 homodimer = p50p50 homodimer (Homo sapiens, UniProt P19838 7-356)
# p52p52 homodimer = molecular target: T1, p52p52 homodimer (Homo sapiens, UniProt Q00653 4-332)
# T1 sequence: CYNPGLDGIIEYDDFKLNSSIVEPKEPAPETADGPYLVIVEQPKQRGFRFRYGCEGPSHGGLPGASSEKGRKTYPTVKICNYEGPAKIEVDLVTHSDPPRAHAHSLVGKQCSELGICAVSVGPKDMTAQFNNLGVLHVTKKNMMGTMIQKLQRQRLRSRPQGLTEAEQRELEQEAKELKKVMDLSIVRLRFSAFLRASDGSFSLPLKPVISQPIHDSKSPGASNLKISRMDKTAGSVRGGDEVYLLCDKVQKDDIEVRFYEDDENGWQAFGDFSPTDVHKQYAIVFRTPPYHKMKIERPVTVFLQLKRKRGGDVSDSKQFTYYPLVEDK
# [1] = molecular target: RELA (p65) subunit of heterodimer;p50 subunit (Homo sapiens;Homo sapiens, UniProt Q04206;P19838 1-307;7-356)
# [2] = molecular target: RELA (p65) subunit of heterodimer;p52 subunit (Homo sapiens;Homo sapiens, UniProt Q04206;Q00653 1-307;4-332)
# RELB subunit;p50 subunit = RELB subunit;p50 subunit (Homo sapiens;Homo sapiens, UniProt Q01201;P19838 120-401;7-356)
# RELB subunit;p52 subunit = molecular target: T2, RELB subunit;p52 subunit (Homo sapiens;Homo sapiens, UniProt Q01201;Q00653 120-401;4-332)
# T2 sequence 1: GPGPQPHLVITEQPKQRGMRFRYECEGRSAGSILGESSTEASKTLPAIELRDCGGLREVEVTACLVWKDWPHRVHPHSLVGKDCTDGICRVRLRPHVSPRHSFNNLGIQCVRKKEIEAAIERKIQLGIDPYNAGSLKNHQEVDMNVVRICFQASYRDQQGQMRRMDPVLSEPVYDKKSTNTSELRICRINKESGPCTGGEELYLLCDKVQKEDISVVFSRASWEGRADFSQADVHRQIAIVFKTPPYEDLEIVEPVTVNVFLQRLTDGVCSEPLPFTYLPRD
# T2 sequence 2: T1 sequence
# [3] = molecular target: C-Rel subunit;p50 subunit (Homo sapiens;Homo sapiens, UniProt Q04864;P19838 1-285;7-356)
# [4] = molecular target: T3, C-Rel subunit;p52 subunit (Homo sapiens;Homo sapiens, UniProt Q04864;Q00653 1-285;4-332)
# T3 sequence 1: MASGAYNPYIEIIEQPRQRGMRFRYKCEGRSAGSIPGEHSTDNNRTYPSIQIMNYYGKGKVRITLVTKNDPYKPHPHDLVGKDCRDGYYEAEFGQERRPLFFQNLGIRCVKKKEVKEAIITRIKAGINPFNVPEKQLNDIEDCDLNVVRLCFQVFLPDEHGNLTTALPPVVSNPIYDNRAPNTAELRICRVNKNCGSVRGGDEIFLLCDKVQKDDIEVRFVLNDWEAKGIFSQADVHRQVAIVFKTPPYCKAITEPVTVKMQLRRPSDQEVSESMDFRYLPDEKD
# T3 sequence 2: T1 sequence
# Chain of RELARELA (p65 homodimer) (Q04206 1-307): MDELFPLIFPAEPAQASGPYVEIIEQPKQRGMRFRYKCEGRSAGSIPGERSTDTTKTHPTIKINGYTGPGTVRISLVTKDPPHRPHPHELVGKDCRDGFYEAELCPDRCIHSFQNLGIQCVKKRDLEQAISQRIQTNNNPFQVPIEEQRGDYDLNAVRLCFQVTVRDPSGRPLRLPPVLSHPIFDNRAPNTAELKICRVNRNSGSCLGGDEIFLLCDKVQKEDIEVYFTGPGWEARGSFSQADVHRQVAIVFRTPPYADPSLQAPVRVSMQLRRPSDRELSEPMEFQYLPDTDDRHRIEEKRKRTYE
# Chain of RELA (p65) subunit of heterodimer;p50 subunit (Q04206 1-307, chain 1 of 2): as the sequence (Q04206 1-307) above
# Chain of RELA (p65) subunit of heterodimer;p50 subunit (P19838 7-356, chain 2 of 2): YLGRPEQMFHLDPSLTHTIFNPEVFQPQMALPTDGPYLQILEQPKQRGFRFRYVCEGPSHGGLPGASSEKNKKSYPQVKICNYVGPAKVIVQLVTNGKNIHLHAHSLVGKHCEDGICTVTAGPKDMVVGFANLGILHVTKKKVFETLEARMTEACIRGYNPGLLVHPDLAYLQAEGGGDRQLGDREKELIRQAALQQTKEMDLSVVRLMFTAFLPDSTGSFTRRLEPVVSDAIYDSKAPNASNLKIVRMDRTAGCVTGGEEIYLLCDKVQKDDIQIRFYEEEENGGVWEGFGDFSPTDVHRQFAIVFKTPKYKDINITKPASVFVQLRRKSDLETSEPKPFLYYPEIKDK
# Chain of p50p50 homodimer (P19838 7-356): as the sequence (P19838 7-356, chain 2 of 2) above
sequence,measurement,setting,value
GGAGTTCCCCT,binding signal,RELARELA (p65 homodimer),2.77 z-score
same,binding signal,p50p50 homodimer,1.14 z-score
same,binding signal,p52p52 homodimer,2.83 z-score
same,binding signal,[1],2.64 z-score
same,binding signal,[2],2.79 z-score
same,binding signal,RELB subunit;p50 subunit,2 z-score
same,binding signal,RELB subunit;p52 subunit,2.29 z-score
same,binding signal,[3],2.61 z-score
same,binding signal,[4],3.5 z-score
AGATAGTTCCC,binding signal,RELARELA (p65 homodimer),0.521 z-score
same,binding signal,p50p50 homodimer,-0.317 z-score
same,binding signal,p52p52 homodimer,-0.177 z-score
same,binding signal,[1],-0.261 z-score
same,binding signal,[2],-0.107 z-score
same,binding signal,RELB subunit;p50 subunit,-0.129 z-score
same,binding signal,RELB subunit;p52 subunit,-0.286 z-score
same,binding signal,[3],-0.0396 z-score
same,binding signal,[4],-0.0868 z-score
CAATTGCTCCC,binding signal,RELARELA (p65 homodimer),-0.396 z-score
same,binding signal,p50p50 homodimer,-0.852 z-score
same,binding signal,p52p52 homodimer,-0.46 z-score
same,binding signal,[1],-0.685 z-score
same,binding signal,[2],-0.589 z-score
same,binding signal,RELB subunit;p50 subunit,-0.487 z-score
same,binding signal,RELB subunit;p52 subunit,-0.531 z-score
same,binding signal,[3],-0.849 z-score
same,binding signal,[4],-0.604 z-score
CAATAACTCCC,binding signal,RELARELA (p65 homodimer),0.145 z-score
same,binding signal,p50p50 homodimer,0.702 z-score
same,binding signal,p52p52 homodimer,0.0211 z-score
same,binding signal,[1],0.38 z-score
same,binding signal,[2],-0.231 z-score
same,binding signal,RELB subunit;p50 subunit,0.426 z-score
same,binding signal,RELB subunit;p52 subunit,-0.00688 z-score
same,binding signal,[3],0.223 z-score
same,binding signal,[4],-0.12 z-score
GAGTATTTCCC,binding signal,RELARELA (p65 homodimer),2.24 z-score
same,binding signal,p50p50 homodimer,0.925 z-score
same,binding signal,p52p52 homodimer,1.05 z-score
same,binding signal,[1],1.27 z-score
same,binding signal,[2],1.1 z-score
same,binding signal,RELB subunit;p50 subunit,0.527 z-score
same,binding signal,RELB subunit;p52 subunit,0.505 z-score
same,binding signal,[3],1.24 z-score
same,binding signal,[4],1.14 z-score
CGATAAGCCCC,binding signal,RELARELA (p65 homodimer),-0.417 z-score
same,binding signal,p50p50 homodimer,0.756 z-score
same,binding signal,p52p52 homodimer,0.22 z-score
same,binding signal,[1],0.383 z-score
same,binding signal,[2],0.238 z-score
same,binding signal,RELB subunit;p50 subunit,0.334 z-score
same,binding signal,RELB subunit;p52 subunit,0.409 z-score
same,binding signal,[3],0.25 z-score
same,binding signal,[4],0.31 z-score
GGGTACCTCCC,binding signal,RELARELA (p65 homodimer),-0.276 z-score
same,binding signal,p50p50 homodimer,0.39 z-score
same,binding signal,p52p52 homodimer,1.06 z-score
same,binding signal,[1],0.436 z-score
same,binding signal,[2],0.843 z-score
same,binding signal,RELB subunit;p50 subunit,0.429 z-score
same,binding signal,RELB subunit;p52 subunit,0.437 z-score
same,binding signal,[3],0.243 z-score
same,binding signal,[4],0.556 z-score
GAGAAGATCCC,binding signal,RELARELA (p65 homodimer),-0.164 z-score
same,binding signal,p50p50 homodimer,-0.0695 z-score
same,binding signal,p52p52 homodimer,-0.271 z-score
same,binding signal,[1],-0.131 z-score
same,binding signal,[2],-0.161 z-score
same,binding signal,RELB subunit;p50 subunit,-0.259 z-score
same,binding signal,RELB subunit;p52 subunit,-0.387 z-score
same,binding signal,[3],-0.311 z-score
same,binding signal,[4],-0.307 z-score
AGGGGGGCCCT,binding signal,RELARELA (p65 homodimer),-0.0645 z-score
same,binding signal,p50p50 homodimer,0.812 z-score
same,binding signal,p52p52 homodimer,0.991 z-score
same,binding signal,[1],0.478 z-score
same,binding signal,[2],1.13 z-score
same,binding signal,RELB subunit;p50 subunit,0.542 z-score
same,binding signal,RELB subunit;p52 subunit,1.2 z-score
same,binding signal,[3],0.525 z-score
same,binding signal,[4],1.04 z-score
GAATTCACCCC,binding signal,RELARELA (p65 homodimer),0.545 z-score
same,binding signal,p50p50 homodimer,0.437 z-score
same,binding signal,p52p52 homodimer,0.192 z-score
same,binding signal,[1],0.892 z-score
same,binding signal,[2],0.806 z-score
same,binding signal,RELB subunit;p50 subunit,0.49 z-score
same,binding signal,RELB subunit;p52 subunit,0.753 z-score
same,binding signal,[3],0.643 z-score
same,binding signal,[4],0.698 z-score
GAAAATATCCT,binding signal,RELARELA (p65 homodimer),-0.0981 z-score
same,binding signal,p50p50 homodimer,-1.17 z-score
same,binding signal,p52p52 homodimer,-0.53 z-score
same,binding signal,[1],-0.742 z-score
same,binding signal,[2],-0.608 z-score
same,binding signal,RELB subunit;p50 subunit,-1.05 z-score
same,binding signal,RELB subunit;p52 subunit,-0.797 z-score
same,binding signal,[3],-0.995 z-score
same,binding signal,[4],-0.675 z-score
AGGGACGTCCT,binding signal,RELARELA (p65 homodimer),0.554 z-score
same,binding signal,p50p50 homodimer,0.528 z-score
same,binding signal,p52p52 homodimer,1.06 z-score
same,binding signal,[1],0.549 z-score
same,binding signal,[2],0.923 z-score
same,binding signal,RELB subunit;p50 subunit,0.448 z-score
same,binding signal,RELB subunit;p52 subunit,0.709 z-score
same,binding signal,[3],0.177 z-score
same,binding signal,[4],0.67 z-score
CGATAATTCCC,binding signal,RELARELA (p65 homodimer),2.04 z-score
same,binding signal,p50p50 homodimer,0.948 z-score
same,binding signal,p52p52 homodimer,0.738 z-score
same,binding signal,[1],1.43 z-score
same,binding signal,[2],0.974 z-score
same,binding signal,RELB subunit;p50 subunit,0.871 z-score
same,binding signal,RELB subunit;p52 subunit,0.87 z-score
same,binding signal,[3],1.51 z-score
same,binding signal,[4],1.12 z-score
GAAGTGCTCCT,binding signal,RELARELA (p65 homodimer),-0.661 z-score
same,binding signal,p50p50 homodimer,-1.67 z-score
same,binding signal,p52p52 homodimer,-0.792 z-score
same,binding signal,[1],-0.918 z-score
same,binding signal,[2],-1.01 z-score
same,binding signal,RELB subunit;p50 subunit,-1.33 z-score
same,binding signal,RELB subunit;p52 subunit,-1.22 z-score
same,binding signal,[3],-1.67 z-score
same,binding signal,[4],-1 z-score
GGGGGCGCCCT,binding signal,RELARELA (p65 homodimer),0.992 z-score
same,binding signal,p50p50 homodimer,0.922 z-score
same,binding signal,p52p52 homodimer,1.68 z-score
same,binding signal,[1],1.43 z-score
same,binding signal,[2],1.58 z-score
same,binding signal,RELB subunit;p50 subunit,1.12 z-score
same,binding signal,RELB subunit;p52 subunit,1.33 z-score
same,binding signal,[3],0.776 z-score
same,binding signal,[4],1.34 z-score
